According to the supplement of paper PMC6555819:

These sequences were tested on VDR:RXRa (NR concentration 270 nM, RXRa partner concentration 90 nM) (assay: PBM binding z-score (relative to random genomic background probes); higher = stronger binding; sequences stand for … in GC…GCGATTGACAGCGTAGAATGAAGG).
Protocol: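 Protein-binding microarray (Agilent 4x180K custom design, double-stranded 60-nt probes: 5' GC cap, 34-nt variable region, 24-nt constant primer region; full probe sequence given). Purified or IVT nuclear receptor:RXRα heterodimers (3:1 NR:RXRα, mostly 270:90 nM) or homodimers were incubated for 1 h in PBS with 2% milk and no ligand, then detected with Alexa488 antibodies. Fluorescence from o1-orientation probes (~5 replicates averaged) was converted to z-scores against 500 random hg19 background probes. Variable regions are seed direct-repeat (DR0–DR5) sites, all their single-nucleotide variants and half-site ablations.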
ACTATTAGCTGAGACGAGGGCAACCGATAGGTTG gave a PBM binding z-score of 0.232. CCTGCTAGGTCATGGTCAGATAATCTACAGTATG was tested, and the PBM binding z-score was 1.62. GATACTGGGTCAGCTAGAGGCCAGAGTATGGAAA showed a PBM binding z-score of 0.938. ATCTCTAGGTATCAAGTTCAGTGAAAGAGAGGAC showed a PBM binding z-score of 1.94. For ACTATTAGTTGACTTAGGCCAACCGATACGACGC, the PBM binding z-score was 0.432. With TCTAGCAGGCCCGAGGGTCACTCAAGAGGTACGG the PBM binding z-score was 1.14. With TCTTGTAGATCAGCAGATTAAGAAAGCTGGCCAA the PBM binding z-score was 0.172. For ATCGAAAGGTAGTGAGGTGAGTATACAGAAAGGC, the PBM binding z-score was -0.165. In the case of TAGCCTAGGTCAGATCGGGCAAGTATACGCTATA, the PBM binding z-score is reported as 0.761. In the case of TGAATGAGGTTATAAGATCAGGGATCGTTGCAAA, the PBM binding z-score is reported as 0.956. TCGTGTAGATCAGCAGGTTAAGAAAGCTGGCCAA was tested, and the PBM binding z-score was 0.0438. Work on CGTCCAAGGTCAAAGGTCAGAGAAGAGATGACGG yielded a PBM binding z-score of 6.75. TTACCAAGGTGAAAGGACGTTGATGCACGCCTTG showed a PBM binding z-score of 0.0674. Work on CCTCGGGGGACAGAAGGTCAGAGCTGTCCGCTTT yielded a PBM binding z-score of 2.3. Sequence AGAATGAGGTTAAGATCCGGGAAACAGAATACAT has a PBM binding z-score of 1.05. In the case of CCTAGCGGGCCAATCTGGGTCACTCAAGGCTTGA, the PBM binding z-score is reported as 0.28. TCATATACGTAAATGCTAGGTGAAAGTCCGATCT showed a PBM binding z-score of 0.839. With CCTACTGGGCCAAAGGTCATTTATTCCAATGCTC the PBM binding z-score was 4.34. Sequence TCGAGTAGGTTAGGGGCTTTCAGAATGGCGTCGA has a PBM binding z-score of -0.3. CCGACTGGGCCACGAAAGGTCATTGATTCAGTGA was tested, and the PBM binding z-score was 4.05. For TCGACTAGGTTACCAATGGGGCATTCAGCTTTCT, the PBM binding z-score was 0.439. With TCATATAGGTAAATGGTAGGTGAAAGTCCGATCT the PBM binding z-score was 1.16. ATTCCAAGGTGATCGTGAGGTCGTTGATACTAAC was tested, and the PBM binding z-score was 3.31. Work on ATACCAAGGTGATCGTGAGGTCGGTGATACTAAC yielded a PBM binding z-score of 0.863. With AGAATGAGGTTATACGTAGATCAGTGAAGAAAGT the PBM binding z-score was 1.31. Work on CCTACTGGGCCATCGGGTCATTGATATCAACGTT yielded a PBM binding z-score of 2.27. With CATATTAGTTGACCATAAGGGCAACCGAAGCTCG the PBM binding z-score was 0.551. Work on GCTGCTGGGTCAGGTTGGTCAGCTAACGGGTACG yielded a PBM binding z-score of 0.554. CCTACTGGGCCATTCAGAGGTGATTGATCATATG gave a PBM binding z-score of -0.104. Sequence GCTAGTTGATCAGTAAAAGGTCACACACCGGTCG has a PBM binding z-score of 3.87. In the case of ATGTGTAGGTTAGCTGGGGTCATTCAGACTAGGC, the PBM binding z-score is reported as 6.24. TTACCAAGGTGAGCTGAGATCGTTGATCCAACTC showed a PBM binding z-score of -0.473. GCCTGTAGATCAAGGTTAAGAAAGACTAAGCTAA showed a PBM binding z-score of 0.142. GGAACGAGAGCATTCGAGTTGATAGCATGGCGAT showed a PBM binding z-score of -0.115. Sequence GCGACTGGGGCAAAGCCGGTTACCATAAGGTTGG has a PBM binding z-score of -0.76. With TCTAGTTGGTCAAAAGTCACACACTCGAAATGCG the PBM binding z-score was 1.21. In the case of CTCCAAAGGTCGTGCTCAGGTGAGTATACCAAAC, the PBM binding z-score is reported as 3.59. Work on TGGCCTAGGTCATTGGGCCAGTATAGTACGCATC yielded a PBM binding z-score of 1.87. With CTCGAAGGGTCGTGCTCAGGTGAGTATACCAAAC the PBM binding z-score was 1.59. GGAACAAGGGCAAGTTGATAGCAGAGTTTGATGG was tested, and the PBM binding z-score was 0.829.
